KCNQ2 enhance: enhances the rat KCNQ2 potassium channel; O88943; CHO-K1 KCNQ2, FluxOR thallium flux fluorescence; hits give high values; B-score at 10 µM; hit rate 0.54% among 310,000; AID 2239;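 active = fluorescence ratio B-score at least 3 SD of library B-scores, with initial fluorescence B-score within 3 of them, cut at about 5.3 in these data; same plate scores as AID 2156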;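 also: B-score of peak minus minimum over baseline fluorescence ratio after K+ and Tl+ stimulus; positive B-score means potentiation of KCNQ2 with more thallium influx and brighter signal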
KCNQ2 block: inhibitors of rat KCNQ2 potassium channel | O88943 | CHO-K1 KCNQ2, FluxOR thallium flux, 20 min; hits give low values | B-score at 10 µM | hit rate 1.1% among 310,000;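 active = fluorescence ratio B-score at most minus 3 library SDs, with starting brightness B-score within 2 library SDs, cut at about -5.5 in these data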
Starred values were filed as active, the others as inactive; i = inactive; . = no result shown. Rows were chosen to be rich in hits. Some 1.6% of all compounds tested hit in one or more screens of this group.

SMILES | KCNQ2 enhance | KCNQ2 block
C=CCNC(=S)NNC(=O)c1ccc([N+](=O)[O-])cc1 | . | i
CSC(=S)N/N=C/c1ccc(N(C)C)cc1 | 1.2 | i
O=C1Cc2ccccc2C(c2ccc(Br)cc2)N1 (stereo not given) | -6.3 | -6.3*
COc1ccc(-n2nc(C(=O)NCC(=O)N3CCN(c4ccccn4)CC3)c3ccccc3c2=O)cc1 | -8.2 | -8.2*
C[C@@H](C(=O)Nc1ccc2ccccc2c1)[C@H]1C[C@]1(C)[C@H](NC(=O)OCc1ccccc1)c1ccccc1 | -5.9 | -5.9*
Cc1nn(Cc2noc(C(=O)NCc3ccc4c(c3)OCO4)n2)c(C)c1Br | . | i
CC1C(=O)N2CCCc3cc(S(=O)(=O)N(C)CCC#N)cc1c32 (stereo not given) | . | i
COc1ccc(/C=C2\C(=O)c3ccccc3OC2c2ccccc2)cc1 (stereo not given) | . | i
Cc1ccc(C)c(NC(=O)C2CCCN2/C=C/C(=O)C(F)(F)F)c1 (stereo not given) | 0.58 | i
Cc1cccc(C)c1NC(=O)/C(=C/c1ccco1)c1ccccc1 | . | i
CCCN(C(=O)c1cn(-c2ccccc2)nc1-c1ccc(OC)cc1)C1CCS(=O)(=O)C1 (stereo not given) | . | i
CCOC(=O)c1ccc[n+](CC(=O)c2ccc(NC(=O)c3ccccc3)cc2)c1 | . | i
C=CCn1cn[nH]c1=S | -8.3 | -8.3*
O=C(NC1CCCC1)C(c1ccccn1)N(Cc1ccc(F)cc1)C(=O)c1csnn1 (stereo not given) | 1.4 | i
CCCc1cc(-c2[nH]ncc2-c2ccc3c(c2)OCCCO3)c(O)cc1O | -8.5 | -8.5*
CCN1C(=O)/C(=C/c2cccs2)SC1=Nc1ccc(OC)cc1 | 1 | i
O=C(Nc1ccccn1)c1sc2cccc(F)c2c1Cl | 1.2 | i
Cc1nc(C(=O)Nc2cccc(Cl)c2)nn1-c1cc(OC(C)C)c(Cl)cc1Cl | . | i
O=S(=O)(NC1c2cccc3cccc(c23)C1N1CCNCC1)c1ccc(Cl)cc1 (stereo not given) | . | i
O=C(Cc1ccccc1)Nn1c(-c2ccccc2F)nc2ccccc2c1=O | 9.4* | i
CCN(CC)c1ccc(C=NCCNS(=O)(=O)c2ccc(C)cc2)cc1 | 0.47 | i
COc1ccc(NC(=O)Cc2coc3ccc4ccccc4c23)cc1S(=O)(=O)N1CCOCC1 | 0.67 | i
N/C(=N\OC(=O)c1cc(-c2ccccc2)nc2ccccc12)c1ccc(Cl)cc1 | -6.2 | -6.2*
Cc1cccc(NS(=O)(=O)c2ccc3oc(=O)ccc3c2)c1C | . | i
CC1CCN(Cc2c(C(=O)N3CCc4ccccc4C3)nc3ccc(Cl)cn23)CC1 | -5.8 | -5.8*
SMILES | KCNQ2 enhance | KCNQ2 block
CCC1CCCCN1C(=O)COc1ccc(F)cc1 (stereo not given) | 0.05 | i
COc1ccc(S(=O)(=O)N2c3cc(C)ccc3OCC2C(C)(C)C)cc1 (stereo not given) | -5.5 | -5.5*
COc1cc(NC(=O)N[C@@H](Cc2c[nH]c3ccccc23)C(=O)O)c(C(=O)O)cc1OC | 1 | i
CN(C)C(=O)COC(=O)[C@H](Cc1ccccc1)NC(=O)c1ccco1 | . | i
COc1cc(-c2cc(C(=O)Nc3cccc(C(C)=O)c3)c3ccccc3n2)cc(OC)c1OC | -5.6 | -5.6*
CC(C)(C)N1CC(c2nc3ccccc3n2CCOc2ccccc2)CC1=O (stereo not given) | 1.5 | i
Cc1cc(C)n2nc(CNS(=O)(=O)c3ccc(F)c(C)c3)nc2n1 | 0.27 | i
CN(Cc1ccccc1)CC(O)COc1ccc(CNCc2cccnc2)cc1 (stereo not given) | . | i
CCN(CC)c1ccc2cc(S(=O)(=O)c3ccc(Cl)cc3)c(=O)oc2c1 | -6.2 | -6.2*
C=CCNC(=S)NNC(=O)c1ccc(=O)n(Cc2ccc(Cl)cc2Cl)c1 | . | i
OCCNCCNCc1ccccc1OCc1ccccc1 | . | i
Cc1cccc(N(C)S(=O)(=O)c2ccc(-c3cnc(C4CC4)o3)cc2)c1 | -9.9 | -9.9*
Cc1ccc(C(c2nnnn2C2CCCC2)N2CCN(c3nc4ccccc4s3)CC2)cc1 (stereo not given) | -6.4 | -6.4*
CCONc1ncnc2nonc12 | 0.41 | i
O=C1c2ccsc2SCCN1Cc1c(Cl)cccc1Cl | -6.7 | -6.7*
Cc1cc(Br)c(NC(=O)CN(C)CCOc2ccccc2)c(Br)c1 | . | i
COc1ccc(NC(=O)/C(=C\c2ccc(F)cc2)NC(=O)c2ccco2)cc1 | 0.6 | i
Cc1ccc(S(=O)(=O)NCCC(=O)N2CCCCCC2)cc1 | 0.07 | i
CC(CC(=O)Nc1nnc(CC(C)(C)C)s1)c1ccccc1 (stereo not given) | . | i
CC(=O)Nc1ccc(CN2CCN(CCc3ccccc3)C(CCO)C2)cc1 (stereo not given) | 0.01 | i
COc1ccc(C2CC(c3cccs3)=Nc3ccccc3S2)cc1 (stereo not given) | -6 | -6*
CN(C)CCCNC(=O)/C(=C\c1ccc(-c2ccc(Br)cc2)o1)NC(=O)c1ccccc1 | . | i
N#C/C(=C(/O)c1ccc(Cl)c([N+](=O)[O-])c1)c1nc2ccccc2[nH]1 | . | i
O=C(CCc1nc(-c2ccccc2Cl)no1)NC1CCCCC1 | 0.36 | i
CCC1=NN(C(=O)COc2ccccc2)C(O)(c2ccc(Br)cc2)C1 (stereo not given) | -6 | -6*
SMILES | KCNQ2 enhance | KCNQ2 block
CCOC(=O)C1(c2ccccc2)NC(c2ccccc2C)C2C(=O)N(c3ccc4c(c3)OCO4)C(=O)C21 (stereo not given) | -7 | -7*
Fc1ccccc1C1CC(c2ccco2)=Nc2ccccc2S1 (stereo not given) | -7.3 | -7.3*
CC1CC(C)CN(C(=O)C2CCC(CNS(=O)(=O)c3ccccc3)CC2)C1 (stereo not given) | 1.8 | i
CN(C)CC/C=C1/c2ccccc2Sc2c(O)cc(Cl)cc21 | . | i
CC(=O)Nc1ccc(NC(=O)CSc2ncc(C(=O)Nc3ccc(F)cc3)c(=O)n2C)cc1 | . | i
COc1ccccc1-n1cnnc1SCC(=O)Nc1cccc(S(N)(=O)=O)c1 | 1.2 | i
CCc1nc2ccccc2c(C(=O)OCC(=O)NCc2ccc3c(c2)OCO3)c1C | -5.8 | -5.8*
N#CC(c1ccccc1)(c1ncc(C(F)(F)F)cc1Cl)N1CCOCC1 (stereo not given) | -7 | -7*
Brc1cc(-c2ccccc2)nc(-c2ccccc2)n1 | . | i
COc1ccc(S(=O)(=O)N(C)c2ccc(C(=O)Nc3cccnc3)cc2)cc1 | 3 | i
CCCCNc1c(-c2ccc(SC(C)CC)cc2)nc2ccccn12 (stereo not given) | -7.1 | -7.1*
CC(=O)c1c(N2CCCC2)[nH]c(-c2ccccc2)nc1=S | 1.9 | i
CCCCOC(=O)CSC1=C(C#N)C(c2ccccc2OCC)C(C#N)C(=O)N1 (stereo not given) | 7.1* | i
Oc1ccc(CN2CCCCC2)c2cccnc12 | 0.21 | i
CC(C)(C)C1CCC(=NNc2nc3ccccc3[nH]2)CC1 (stereo not given) | -5.8 | -5.8*
C[C@H](CO)NC(=O)[C@H](C)[C@H]1C[C@]1(C)[C@H](NC(=O)OCc1ccccc1)c1ccccc1 | 0.67 | i
COc1ccc(S(=O)(=O)N2Cc3ccccc3CC2C(=O)Nc2ccc3c(c2)OCO3)cc1 (stereo not given) | . | i
CC(C)C[C@H](NC(=O)OC(C)(C)C)C(=O)N[C@@H](CO)[C@H](O)[C@@H]1C[C@@H]1C(=O)N1CCCC1 | . | i
CC(C)Cc1nc(N2CCN(C(=O)c3ccccc3)CC2)c(C#N)c2c1CCC2 | -6.6 | -6.6*
CO/N=C(\Cn1ncc(NC2CCCCC2)c(Br)c1=O)c1ccc(Cl)cc1 | -6.2 | -6.2*
CCOC(=O)N1CCN(Cc2c(O)ccc3ccccc23)CC1 | . | i
CCc1ccc(Sc2cc(C(=O)NCCN3CCOCC3)c3ccccc3n2)cc1 | -5.7 | -5.7*
N=c1c2c3c(sc2ncn1Cc1ccco1)CCCCC3 | 0.74 | i

Screening data deposited in PubChem by Johns Hopkins Ion Channel Center.
